Results published in PubChem BioAssay (NCI).
Compounds without any hit were thinned out: in the full panel of roughly 79,000, 15% have a hit. A number with no mark means an inactive call. Active and inactive are the calls of the source. Cut-off read from the data, not from the text of the source: active = growth inhibition above about 70%; inactive = the rest.

Experiment: NCI Yeast Anticancer Drug Screen. Data for the rad18 strain (AID 177)
Conditions: S. cerevisiae rad18 mutant growth inhibition, stronger effect = higher value
Procedure: Growth inhibition of yeast strains with defined genetic alterations is measured as a screen for potential anti-cancer activity. Selected strains with alterations in DNA damage repair or cell cycle control were exposed to compounds and growth inhibition was measured relative to vehicle treated controls. The strain used in this assay is rad18

O=[N+]([O-])c1ccc(S(=O)(=O)Cc2ccccc2)c([N+](=O)[O-])c1
growth inhibition (at 1.2 µM): 27% | growth inhibition (at 3.7 µM): 57% | growth inhibition (at 11.0 µM): 87% (active) | growth inhibition (at 33.0 µM): 96% (active) | growth inhibition (at 100.0 µM): 99% (active)

CC(C)CCC[C@@H](C)[C@H]1CC[C@H]2[C@@H]3CC[C@H]4C[C@H](N)CC[C@]4(C)[C@H]3CC[C@]12C
growth inhibition (at 1.2 µM): -1% | growth inhibition (at 3.7 µM): 0% | growth inhibition (at 11.0 µM): 3% | growth inhibition (at 33.0 µM): -6% | growth inhibition (at 100.0 µM): 3%

O=[N+]([O-])[O][Sn]([O][Sn]([O][N+](=O)[O-])([c]1ccccc1)[c]1ccccc1)([c]1ccccc1)[c]1ccccc1
growth inhibition (at 1.2 µM): -12% | growth inhibition (at 3.7 µM): -12% | growth inhibition (at 11.0 µM): -11% | growth inhibition (at 33.0 µM): 5% | growth inhibition (at 100.0 µM): 90% (active)

CCN(CC)CC(=O)c1ccc2cc(Cl)c3ccccc3c2c1
growth inhibition (at 1.2 µM): 20% | growth inhibition (at 3.7 µM): 42% | growth inhibition (at 11.0 µM): 99% (active) | growth inhibition (at 33.0 µM): 98% (active) | growth inhibition (at 100.0 µM): 98% (active)

CC1CCN(CCC(=O)c2ccc([N+](=O)[O-])cc2)CC1
growth inhibition (at 1.2 µM): 6% | growth inhibition (at 3.7 µM): 16% | growth inhibition (at 11.0 µM): 23% | growth inhibition (at 33.0 µM): 20% | growth inhibition (at 100.0 µM): 31%

Cc1ccc(S(=O)(=O)N/N=C/C(Br)=C(/Br)C(=O)O)cc1
growth inhibition (at 1.2 µM): 24% | growth inhibition (at 3.7 µM): 36% | growth inhibition (at 11.0 µM): 64% | growth inhibition (at 33.0 µM): 95% (active) | growth inhibition (at 100.0 µM): 86% (active)

c1ccc2c(c1)N=C1CCCC3CCCC123 (stereo not given)
growth inhibition (at 1.2 µM): -2% | growth inhibition (at 3.7 µM): -3% | growth inhibition (at 11.0 µM): 0% | growth inhibition (at 33.0 µM): -6% | growth inhibition (at 100.0 µM): 98% (active)

O=C(C#Cc1ccccc1)/C=C/c1ccccc1
growth inhibition (at 1.2 µM): -5% | growth inhibition (at 3.7 µM): 4% | growth inhibition (at 11.0 µM): 13% | growth inhibition (at 33.0 µM): 81% (active) | growth inhibition (at 100.0 µM): 95% (active)
